High-throughput results as filed in PubChem.
An excerpt weighted towards active compounds, which were near 2.4% of everything screened.
POLI inh: qHTS for Inhibitors of Polymerase Iota | Potency, µM (titrated, usually from 115 µM), hits mostly inhibitors | DNA polymerase iota (Homo sapiens), Q9UNA4 | AID 588590, 2011 | Pol iota fluorescent replication assay, 10 min | 390,000 tested, 1% active
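Pol iota at 10 nM preincubated 15 min with compounds at room temperature; reaction started with fluorescent substrate, 50 nM final. Fluorescence read kinetically at 0 and 10 min; buffer-only wells as negative control.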
FEN1 inh-1: qHTS Assay for the Inhibitors of Human Flap endonuclease 1 (FEN1); Potency, µM (titrated, usually from 114 µM), usual class: inhibitors; Recombinant FEN1 flap cleavage, fluorescence, 15 min; AID 588795, 2011; 390,000 tested, 0.35% active; further: nearly all actives have a fitted effect of over 65% in size
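Reaction started by adding substrate (50 nM final) to 10 nM enzyme after 15 min room-temperature compound preincubation. Reads at 0 and 15 min, with data normalized and fitted to a four-parameter Hill equation.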
POLB inh: qHTS Assay for Inhibitors of DNA Polymerase Beta; P06746; Pol beta primer extension/strand displacement, fluorescence kinetic; Potency, µM (top dose mostly 114 µM), most hits filed as inhibitors; 340,000 tested, 1.3% active; AID 485314, 2010
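Enzyme-only controls used 10 nM Pol beta; buffer lacking enzyme served as negative control. Compound preincubated 15 min, then 50 nM substrate added; 0 and 10 min reads at room temperature.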
Pol kappa inh-1: qHTS for Inhibitors of Polymerase Kappa | DNA polymerase kappa (Homo sapiens), Q9UBT6 | purified Pol kappa, fluorescent DNA synthesis assay, 10 min | Potency, µM (highest dose often 107 µM), usual class: inhibitors | 400,000 tested, 0.53% active | AID 588579, 2011
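Readout: fluorescence, taken kinetically at 0 and 10 min. Conditions: 10 nM Pol kappa, 15 min RT compound preincubation, 50 nM substrate final. Controls: enzyme-free buffer wells.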
Pol eta inh-1: qHTS for Inhibitors of Polymerase Eta | recombinant Pol eta, fluorescent DNA replication assay | AID 588591, 2011 | 390,000 tested, 1.2% active | Potency, µM (top dose mostly 114 µM), usual class: inhibitors | DNA polymerase eta (Homo sapiens), Q9Y253
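Pol eta (10 nM) was preincubated with compounds for 15 min at room temperature, after which fluorescent replication substrate (50 nM final) was added to start the reaction. Fluorescence was read kinetically at 0 and 10 min.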
WRN helicase inh-1: qHTS for Inhibitors of WRN Helicase; Bifunctional 3'-5' exonuclease/ATP-dependent helicase WRN (Homo sapiens), Q14191; WRN helicase unwinding, fluorescent forked duplex, kinetic; Potency, µM (titrated, usually from 114 µM), actives largely listed as inhibitors; 360,000 tested, 0.46% active; further: nearly all actives have a fitted effect of over 55% in size
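Enzyme (20 nM final) and test compound sit together 15 min at room temperature before substrate addition. Substrate is a single-forked duplex oligonucleotide (100 nM) labelled with fluorophore and quencher, with 2 mM ATP; helicase unwinding raises red fluorescence, read kinetically.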
Pol kappa inh-2: qHTS for Inhibitors of Polymerase Kappa: Confirmatory Assay for Cherry-picked Compounds. shares compounds with Pol eta inh-1. Potency, µM, hits mostly inhibitors. 920 tested, 76% active. purified Pol-kappa, fluorescent strand-displacement substrate
Pol eta inh-2: qHTS for Inhibitors of Polymerase Eta: Confirmatory Assay for Cherry-picked Compounds; Pol eta primer extension, TAMRA/BHQ fluorescence, 10 min; Potency, µM, hits mostly inhibitors; shares compounds with Pol eta inh-1; AID 720502, 2013; 2,600 tested, 64% active
FEN1 inh-2: qHTS Assay for the Inhibitors of FEN1: Confirmatory Assay for Cherry-picked Compounds. Potency, µM, actives largely listed as inhibitors. FEN1 flap cleavage, TAMRA/BHQ2 fluorogenic DNA substrate. AID 720498, 2013. shares compounds with FEN1 inh-1. 880 tested, 79% active; further: nearly all actives have a fitted effect of over 60% in size
WRN helicase inh-2: qHTS for Inhibitors of WRN Helicase: Confirmatory Assay for Cherry-picked Compounds | shares compounds with WRN helicase inh-1 | WRN helicase DNA unwinding, fluorescence kinetic | Potency, µM (series often up to 57.1 µM), usual class: inhibitors | 610 tested, 63% active | AID 720497, 2013; further: nearly all actives have a fitted effect of over 65% in size
TO displacement: qHTS for Inhibitors of WRN Helicase: Thiazole Orange DNA Binding Counterscreen. shares compounds with WRN helicase inh-1. thiazole orange DNA binding displacement, fluorescence. Potency, µM (titrated, usually from 57.1 µM), hits mostly inhibitors. 610 tested, 10% active. AID 720499, 2013;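 further: drop in dye fluorescence marks compound binding to DNA; nearly all actives have a fitted effect of over 60% in size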
BLM counter: qHTS for Inhibitors of WRN Helicase: BLM Helicase Counterscreen for WRN Inhibitors; shares compounds with WRN helicase inh-1; Recombinant BLM helicase DNA unwinding, red fluorescence; Potency, µM (doses to about 57.1 µM), most hits filed as inhibitors; 610 tested, 60% active; AID 720503, 2013; further: nearly all actives have a fitted effect of over 60% in size
Numbers stand for hits; - = inactive; ? = inconclusive; . = no result given; [ ] = another dose, or the depositor's remark. The call rests on the fitted dose curve; in most records, active means well fitted curve in the direction sought with a large enough effect; inconclusive means small, poorly fitted or top-dose-only effect, or another doubt; inactive means no such curve, though single readings can be large; an effect the other way counts as inactive or inconclusive.

SMILES	POLI inh	FEN1 inh-1	POLB inh	Pol kappa inh-1	Pol eta inh-1	WRN helicase inh-1	Pol eta inh-2	FEN1 inh-2	others
COc1ccccc1-c1nn2c(-c3cc(-c4ccccc4)n[nH]3)nnc2s1	-	-	.	-	.	.	.	.
CN(C)c1ccc(/C=C/c2ccnc3c(O)ccc(O)c23)cc1	-	-	.	-	.	.	.	.
CC(=O)Oc1cc(C(=O)OCC(=O)N2CCc3ccccc3C2)cc(OC(C)=O)c1OC(C)=O	?	25µM	.	40µM	7.1µM	18µM	?	24	Pol kappa inh-2=17;WRN helicase inh-2=27µM;TO displacement=-;BLM counter=22µM
COc1cc(/C=C(\C#N)c2nc3ccc(C)cc3[nH]2)cc([N+](=O)[O-])c1O	?	50µM	45µM	-	22µM	?	76	?	Pol kappa inh-2=24;WRN helicase inh-2=22µM;TO displacement=11µM;BLM counter=12µM
O=C(COC(=O)c1ccc([N+](=O)[O-])o1)Nc1ncc(Cl)cc1Cl	?	?	.	-	22.4µM	?	?	10.7
Cc1ccc(-c2nc(C(=O)NCCCN(C)C)cc3c2[nH]c2ccccc23)cc1	?	?	?	-	-	-	.	37.9
Cc1csc2c1c(=O)n(O)c(=O)n2Cc1ccccc1	.	.	.	.	.	.	.	0.107
CC1=CN2C(=N)/C(=C/c3ccc([N+](=O)[O-])o3)C(=O)N=C2S1	15.8µM	56.2µM	17.8µM	31.6µM	3.98µM	31.6µM	60.1	67.5
CCCCN1C(=O)C(NC(C)=O)c2cc(Br)ccc21 (stereo unspecified)	-	-	-	-	-	-	.	.
COC(=O)c1cccc(-n2c(C)cc(/C=C3\SC(=O)NC3=O)c2C)c1	.	.	.	.	-	-	.	.
COc1ccc2c(c1)c(=O)oc1cc(O)ccc12	-	-	-	-	-	-	.	.
O=C(Nc1nncs1)c1cc(-c2ccco2)nc2ccccc12	?	-	.	?	14µM	32µM	76	.	Pol kappa inh-2=?;WRN helicase inh-2=?;TO displacement=-;BLM counter=?
CN(C)CCNc1ccc(CO)c2oc3ccc(O)cc3c(=O)c12	?	35.5µM	.	-	-	-[11.6 µM]	.	30.1
C/C=C/c1ccc(OCCCNC(C)CC)c(OC)c1 (stereo unspecified)	-	-	-	-	-	?	.	.	WRN helicase inh-2=-;TO displacement=-;BLM counter=-
O=C1c2ccccc2C(=O)N1c1cccc(N2C(=O)c3ccccc3C2=O)n1	-	-	.	-	.	.	.	.
CCCCC(=O)Nc1sc2c(c1-c1nc3ccccc3s1)CCN(C(C)=O)C2	.	.	-	.	.	.	.	.
O=c1c(Br)ccc(Br)cc1Br	7.1µM	?	.	-	28µM	10µM	?	.	WRN helicase inh-2=24µM;TO displacement=-;BLM counter=22µM
CCn1nc(C(=O)OCC(=O)Nc2ncc(Cl)c(C)c2Cl)c2ccccc2c1=O	?	-	-	-	?	?	.	.	WRN helicase inh-2=-;TO displacement=-;BLM counter=?
CCOC(=O)C1=C(CS(=O)(=O)c2ccc(C(C)(C)C)cc2)NC(=O)NC1c1cccc(OC)c1 (stereo unspecified)	?	-	-	-	-	.	.	.
COc1cccc(NC(=O)CN2C(=O)c3cccc4cccc2c34)c1	-	-	?	-	-	.	.	.
COc1ccc2c(c1)cc(C(=O)N/N=C/c1c(O)c(C(=O)O)cc3ccccc13)n2C	?	?	31.6µM	-	39.8µM	-[11.6 µM]	84.9	84.9	Pol kappa inh-2=75.2
CCC1=NN2C(=N)/C(=C/c3ccc(OS(=O)(=O)c4ccc(C)cc4)c(OC)c3)C(=O)N=C2S1	?	-	?	-	?	-[11.6 µM]	?	.
O=c1cc(-c2ccc(O)c(-c3c(O)cc(O)c4c(=O)cc(-c5ccc(O)cc5)oc34)c2)oc2cc(O)cc(O)c12	31.6µM	44.7µM	-	79.4µM	17.8µM	?	33.8	47.8
COc1ccc(CC(=O)NC2CCN(CC(=O)N3CCCc4ccccc43)CC2)cc1OC	-	-	-	-	-	-	.	.
CCOc1ccccc1CNC(=O)Cn1cc2c(n1)-c1c(oc(C(=O)N3CCCC3)c1C)CC2	?	?	-	-	-	.	.	.
SMILES	POLI inh	FEN1 inh-1	POLB inh	Pol kappa inh-1	Pol eta inh-1	WRN helicase inh-1	Pol eta inh-2	FEN1 inh-2	others
Nc1ccc(S(=O)(=O)c2cc(O)c3ccccc3c2O)cc1	?	?	.	-	40µM	28µM	?	.	Pol kappa inh-2=84;WRN helicase inh-2=24µM;TO displacement=24µM;BLM counter=22µM
CSc1cc2c(s1)c1cnn(Cc3cccc(N)c3)c(=O)c1n2C	.	.	.	.	.	.	.	.	WRN helicase inh-2=-;TO displacement=-;BLM counter=?
O=C(Nc1ccc(S(=O)(=O)O)cc1)c1ccc2c(c1)S(=O)(=O)c1ccccc1C2=O	-	44.7µM	.	-	28.2µM	-	67.5	75.7
COc1cccc(C(=O)Nc2cccc(C(=O)NC3=NN(c4c(Cl)cc(Cl)cc4Cl)C(=O)C3)c2)c1	?	?	14µM	22µM	40µM	?	76	.	WRN helicase inh-2=?;TO displacement=?;BLM counter=?
COCCn1c(=NC(=O)c2ccc3c(c2)OCCO3)sc2cc(S(N)(=O)=O)ccc21	?	-	-	-	-	-[11.6 µM]	.	?
Cc1nc(Nc2ccncc2)c2oc3ccccc3c2n1	?	45µM	?	-	-	-	.	43
O=C(ONc1ccc(N=NC(=O)c2ccccc2O)cc1)c1ccccc1	-	-	-	-	50µM	?	?	.	WRN helicase inh-2=22µM;TO displacement=27µM;BLM counter=14µM
O=C1Nc2ccccc2Oc2cc([N+](=O)[O-])cc(Oc3ccccc3)c21	?	?	?	-	?	?	.	85
